We go through one sequence from PMC7862700, “An all-to-all approach to the identification of sequence-specific readers for epigenetic DNA modifications on cytosine”.

Common to all, as to experiment: DAPPL (digital affinity profiling via proximity ligation, sequencing); 10 mM Tris-HCl pH 7.5, 50 mM NaCl, 1 mM DTT, 4% glycerol, room temperature, 30 min; GST-TFs on glutathione beads, 16-mer random dsDNA library, 0.1% formaldehyde crosslink after washing; high values mean tight binding
One experiment addresses T1, FEV (Homo sapiens, UniProt Q99581 1-238).
T1 sequence: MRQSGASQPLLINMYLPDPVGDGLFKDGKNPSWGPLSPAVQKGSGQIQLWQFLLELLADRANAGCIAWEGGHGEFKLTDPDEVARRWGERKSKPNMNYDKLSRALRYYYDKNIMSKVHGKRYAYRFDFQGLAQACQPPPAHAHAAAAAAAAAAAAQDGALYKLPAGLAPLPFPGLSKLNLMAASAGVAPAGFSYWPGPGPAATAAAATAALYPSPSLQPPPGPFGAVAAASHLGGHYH
The note with it: protein: recombinant; tags: N-terminal GST; dsDNA, one strand shown. In a few lines: (§1)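 Sequencing on an Illumina NextSeq500 followed washing, crosslinking with 0.1% formaldehyde, proximity ligation (BsaI/T4 ligase, 1 h, 37 °C) and PCR amplification of pools that had been incubated for 30 min at room temperature with 200 nmole of a random double-stranded 16-mer DNA library in Tris/NaCl/DTT/glycerol buffer. Each pool held DNA-barcoded human transcription factors, expressed in yeast as GST fusions and captured on glutathione beads, plus a tag-only sample. Binding signal is a hexamer's read frequency for a factor divided by its frequency in the tag-only sample.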

The next experiment concerns the target ETV5 (Homo sapiens, UniProt P41161 1-510). The note with it: protein: recombinant; tags: N-terminal GST; dsDNA, one strand shown. The procedure, abridged: as §1
The next experiment addresses HSF1 (Homo sapiens, UniProt Q00613 1-529). To be noted: protein: recombinant; tags: N-terminal GST; chain copies: 3; dsDNA, one strand shown. The procedure, abridged:
as §1

In a further experiment the target is T2, SPIC (Homo sapiens, UniProt Q8N5J4 1-248).
T2 sequence: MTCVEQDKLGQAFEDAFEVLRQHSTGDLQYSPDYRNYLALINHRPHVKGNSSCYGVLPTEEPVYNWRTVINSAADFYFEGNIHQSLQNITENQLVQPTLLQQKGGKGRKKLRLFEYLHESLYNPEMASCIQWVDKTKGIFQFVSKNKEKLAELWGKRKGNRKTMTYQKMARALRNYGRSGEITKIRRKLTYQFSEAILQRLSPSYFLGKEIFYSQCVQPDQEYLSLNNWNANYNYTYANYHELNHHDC
To be noted: protein: recombinant; tags: N-terminal GST; dsDNA, one strand shown. In a few lines:
as §1

The target of the next experiment is ELF4 (Homo sapiens, UniProt Q99607 1-663). To be noted: protein: recombinant; tags: N-terminal GST; dsDNA, one strand shown. The procedure, abridged: as §1
Chain of ELF4 (Q99607 whole entry): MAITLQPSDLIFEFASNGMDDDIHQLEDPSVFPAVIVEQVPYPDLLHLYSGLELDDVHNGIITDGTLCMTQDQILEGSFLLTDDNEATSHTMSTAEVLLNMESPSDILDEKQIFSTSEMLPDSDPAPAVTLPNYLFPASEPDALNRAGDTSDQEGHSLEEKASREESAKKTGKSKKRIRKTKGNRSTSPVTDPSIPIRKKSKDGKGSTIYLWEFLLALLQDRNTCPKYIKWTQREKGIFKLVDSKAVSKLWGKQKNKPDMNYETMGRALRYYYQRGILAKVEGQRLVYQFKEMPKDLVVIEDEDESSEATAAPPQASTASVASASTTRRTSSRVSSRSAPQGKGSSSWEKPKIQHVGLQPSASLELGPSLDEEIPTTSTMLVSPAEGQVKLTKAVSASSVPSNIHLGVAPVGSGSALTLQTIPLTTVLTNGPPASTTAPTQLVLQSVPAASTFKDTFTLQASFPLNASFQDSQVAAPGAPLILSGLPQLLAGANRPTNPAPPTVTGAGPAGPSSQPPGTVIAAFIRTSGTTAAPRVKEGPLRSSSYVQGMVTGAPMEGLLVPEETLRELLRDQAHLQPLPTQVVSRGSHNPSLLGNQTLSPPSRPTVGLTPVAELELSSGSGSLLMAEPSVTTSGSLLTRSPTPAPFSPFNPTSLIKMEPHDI
For another experiment, the target named is T3, ELK4 (Homo sapiens, UniProt P28324-2 1-405).
T3 sequence: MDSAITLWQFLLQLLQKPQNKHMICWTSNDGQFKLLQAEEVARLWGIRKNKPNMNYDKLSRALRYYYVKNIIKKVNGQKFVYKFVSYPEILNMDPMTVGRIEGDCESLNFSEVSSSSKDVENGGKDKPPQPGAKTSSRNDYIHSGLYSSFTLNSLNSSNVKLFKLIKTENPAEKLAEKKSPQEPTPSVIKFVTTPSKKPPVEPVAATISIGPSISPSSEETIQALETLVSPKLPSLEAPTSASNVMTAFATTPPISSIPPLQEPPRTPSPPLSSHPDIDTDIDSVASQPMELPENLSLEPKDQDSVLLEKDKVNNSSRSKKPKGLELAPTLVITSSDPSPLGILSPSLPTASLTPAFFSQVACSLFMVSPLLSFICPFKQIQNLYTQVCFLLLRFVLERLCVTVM
The note with it: protein: recombinant; tags: N-terminal GST; dsDNA, one strand shown. In a few lines: as §1

Another experiment concerns the target T4, ETV2 (Homo sapiens, UniProt O00321 1-342).
T4 sequence: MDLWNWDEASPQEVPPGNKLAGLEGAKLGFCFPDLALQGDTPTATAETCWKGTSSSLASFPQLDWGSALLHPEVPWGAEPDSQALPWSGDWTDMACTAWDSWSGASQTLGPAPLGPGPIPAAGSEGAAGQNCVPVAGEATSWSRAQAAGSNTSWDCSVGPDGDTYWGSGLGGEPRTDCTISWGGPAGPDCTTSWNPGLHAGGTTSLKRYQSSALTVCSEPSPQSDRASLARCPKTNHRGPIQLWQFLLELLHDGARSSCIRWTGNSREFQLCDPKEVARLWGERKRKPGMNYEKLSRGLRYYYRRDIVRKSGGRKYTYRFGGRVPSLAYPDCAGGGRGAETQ
The note with it: protein: recombinant; tags: N-terminal GST; dsDNA, one strand shown. In a few lines:
as §1

Another experiment has as its target T5, ELF3 (Homo sapiens, UniProt P78545 1-371).
T5 sequence: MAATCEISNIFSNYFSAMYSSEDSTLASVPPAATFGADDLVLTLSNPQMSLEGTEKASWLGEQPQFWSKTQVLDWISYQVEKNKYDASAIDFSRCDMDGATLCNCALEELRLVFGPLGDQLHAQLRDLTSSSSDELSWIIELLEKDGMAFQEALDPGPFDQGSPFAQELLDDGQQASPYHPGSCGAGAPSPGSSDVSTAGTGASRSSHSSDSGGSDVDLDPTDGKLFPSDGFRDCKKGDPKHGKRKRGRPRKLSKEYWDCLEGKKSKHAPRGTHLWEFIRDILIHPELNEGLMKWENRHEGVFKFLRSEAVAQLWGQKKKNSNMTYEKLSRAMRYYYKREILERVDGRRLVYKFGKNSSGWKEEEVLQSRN
The note with it: protein: recombinant; tags: N-terminal GST; dsDNA, one strand shown. The procedure, abridged: as §1

The next experiment deals with CRX (Homo sapiens, UniProt O43186 1-299). To be noted: protein: recombinant; tags: N-terminal GST; dsDNA, one strand shown. In a few lines: as §1
Chain of CRX (O43186 whole entry): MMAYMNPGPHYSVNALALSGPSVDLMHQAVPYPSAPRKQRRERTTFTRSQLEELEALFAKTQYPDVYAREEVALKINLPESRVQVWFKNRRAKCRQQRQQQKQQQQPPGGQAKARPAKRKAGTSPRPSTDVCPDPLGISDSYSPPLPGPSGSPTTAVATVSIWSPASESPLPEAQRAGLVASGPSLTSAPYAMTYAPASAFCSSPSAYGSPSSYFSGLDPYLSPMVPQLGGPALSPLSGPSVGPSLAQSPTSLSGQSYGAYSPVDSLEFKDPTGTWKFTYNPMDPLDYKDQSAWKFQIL
The target of another experiment is ETV1 (Homo sapiens, UniProt P50549 1-477). The note with it: protein: recombinant; tags: N-terminal GST; dsDNA, one strand shown. The procedure, abridged: as §1
Chain of ETV1 (P50549 whole entry): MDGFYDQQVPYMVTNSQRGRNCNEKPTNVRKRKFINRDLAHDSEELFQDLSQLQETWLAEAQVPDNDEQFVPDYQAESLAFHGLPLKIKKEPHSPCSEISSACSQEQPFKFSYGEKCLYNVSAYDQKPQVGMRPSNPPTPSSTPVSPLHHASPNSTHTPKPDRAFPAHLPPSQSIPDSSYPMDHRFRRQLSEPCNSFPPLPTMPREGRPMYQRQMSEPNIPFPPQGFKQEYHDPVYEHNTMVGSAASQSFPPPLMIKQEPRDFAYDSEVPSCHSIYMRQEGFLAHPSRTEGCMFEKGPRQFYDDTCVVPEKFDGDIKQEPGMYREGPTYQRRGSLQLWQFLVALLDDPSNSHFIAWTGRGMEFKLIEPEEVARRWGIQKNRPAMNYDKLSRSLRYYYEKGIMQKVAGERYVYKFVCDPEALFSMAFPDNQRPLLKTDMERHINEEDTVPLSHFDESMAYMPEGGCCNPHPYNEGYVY
The next experiment has as its target T6, ERF (Homo sapiens, UniProt P50548 1-548).
T6 sequence: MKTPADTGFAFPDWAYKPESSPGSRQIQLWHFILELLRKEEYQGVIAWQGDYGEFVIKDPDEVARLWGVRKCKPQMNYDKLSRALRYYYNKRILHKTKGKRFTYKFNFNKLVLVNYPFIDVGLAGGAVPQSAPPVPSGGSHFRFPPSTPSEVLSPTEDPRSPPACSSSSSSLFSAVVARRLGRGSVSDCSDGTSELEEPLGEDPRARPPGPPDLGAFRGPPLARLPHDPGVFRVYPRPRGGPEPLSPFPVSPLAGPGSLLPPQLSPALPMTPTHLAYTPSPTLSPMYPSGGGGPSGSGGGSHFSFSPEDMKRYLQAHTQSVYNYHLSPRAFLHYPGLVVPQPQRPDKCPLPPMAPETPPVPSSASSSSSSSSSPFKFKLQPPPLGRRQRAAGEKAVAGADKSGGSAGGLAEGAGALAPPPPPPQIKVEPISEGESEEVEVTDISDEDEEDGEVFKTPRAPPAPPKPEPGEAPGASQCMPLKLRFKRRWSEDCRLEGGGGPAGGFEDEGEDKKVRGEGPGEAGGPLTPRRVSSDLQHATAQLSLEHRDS
The note with it: protein: recombinant; tags: N-terminal GST; dsDNA, one strand shown. The procedure, abridged:
as §1

In another experiment the target is T7, ETV3L (Homo sapiens, UniProt Q6ZN32 1-361).
T7 sequence: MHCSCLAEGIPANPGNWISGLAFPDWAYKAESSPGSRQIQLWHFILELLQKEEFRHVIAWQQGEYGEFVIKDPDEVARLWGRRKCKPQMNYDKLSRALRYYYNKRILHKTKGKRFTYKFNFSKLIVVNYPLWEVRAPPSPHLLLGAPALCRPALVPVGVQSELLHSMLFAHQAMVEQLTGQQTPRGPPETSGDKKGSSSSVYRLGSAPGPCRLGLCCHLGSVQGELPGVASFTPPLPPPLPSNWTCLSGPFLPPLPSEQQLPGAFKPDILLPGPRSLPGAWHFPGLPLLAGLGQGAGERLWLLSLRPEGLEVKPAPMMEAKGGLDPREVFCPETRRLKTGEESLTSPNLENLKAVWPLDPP
The note with it: protein: recombinant; tags: N-terminal GST; dsDNA, one strand shown. The procedure, abridged: as §1

Another experiment has as its target T8, ETS2 (Homo sapiens, UniProt P15036 1-469).
T8 sequence: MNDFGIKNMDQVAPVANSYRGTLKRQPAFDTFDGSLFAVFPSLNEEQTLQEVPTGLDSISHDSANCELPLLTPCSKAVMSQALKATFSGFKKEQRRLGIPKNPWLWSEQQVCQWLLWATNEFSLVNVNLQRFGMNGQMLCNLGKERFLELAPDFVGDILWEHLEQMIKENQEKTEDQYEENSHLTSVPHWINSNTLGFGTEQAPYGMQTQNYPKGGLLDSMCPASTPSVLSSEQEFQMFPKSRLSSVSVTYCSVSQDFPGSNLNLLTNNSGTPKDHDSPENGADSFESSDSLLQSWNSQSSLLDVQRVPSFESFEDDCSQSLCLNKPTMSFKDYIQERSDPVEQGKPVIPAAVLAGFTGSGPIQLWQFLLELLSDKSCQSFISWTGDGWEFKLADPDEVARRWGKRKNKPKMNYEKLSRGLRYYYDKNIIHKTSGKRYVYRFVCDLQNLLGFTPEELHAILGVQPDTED
The note with it: protein: recombinant; tags: N-terminal GST; dsDNA, one strand shown. The procedure, abridged:
as §1

The target in another experiment is T9, SPDEF (Homo sapiens, UniProt O95238 1-335).
T9 sequence: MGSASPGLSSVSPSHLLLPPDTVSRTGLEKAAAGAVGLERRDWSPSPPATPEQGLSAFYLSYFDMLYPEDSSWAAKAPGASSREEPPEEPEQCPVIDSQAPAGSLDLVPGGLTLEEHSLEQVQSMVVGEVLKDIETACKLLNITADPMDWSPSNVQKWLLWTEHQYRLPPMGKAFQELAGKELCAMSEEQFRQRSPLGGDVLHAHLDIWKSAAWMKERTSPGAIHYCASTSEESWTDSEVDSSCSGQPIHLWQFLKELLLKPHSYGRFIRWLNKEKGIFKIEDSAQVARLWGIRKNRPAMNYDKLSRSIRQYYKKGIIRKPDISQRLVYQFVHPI
To be noted: protein: recombinant; tags: N-terminal GST; dsDNA, one strand shown. The procedure, abridged:
as §1

In a further experiment the target is T10, ETV7 (Homo sapiens, UniProt Q9Y603 1-341).
T10 sequence: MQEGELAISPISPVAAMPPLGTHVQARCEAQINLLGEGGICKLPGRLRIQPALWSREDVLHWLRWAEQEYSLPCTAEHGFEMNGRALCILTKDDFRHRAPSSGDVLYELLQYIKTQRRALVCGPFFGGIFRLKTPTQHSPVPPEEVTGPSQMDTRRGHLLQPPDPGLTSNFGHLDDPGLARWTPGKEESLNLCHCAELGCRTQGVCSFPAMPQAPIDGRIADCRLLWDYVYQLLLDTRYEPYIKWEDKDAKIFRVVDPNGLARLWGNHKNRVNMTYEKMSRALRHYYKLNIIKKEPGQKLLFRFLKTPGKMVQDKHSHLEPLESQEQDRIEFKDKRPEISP
To be noted: protein: recombinant; tags: N-terminal GST; dsDNA, one strand shown. In a few lines:
as §1

A further experiment deals with T11, ELF5 (Homo sapiens, UniProt Q9UKW6-2 1-255).
T11 sequence: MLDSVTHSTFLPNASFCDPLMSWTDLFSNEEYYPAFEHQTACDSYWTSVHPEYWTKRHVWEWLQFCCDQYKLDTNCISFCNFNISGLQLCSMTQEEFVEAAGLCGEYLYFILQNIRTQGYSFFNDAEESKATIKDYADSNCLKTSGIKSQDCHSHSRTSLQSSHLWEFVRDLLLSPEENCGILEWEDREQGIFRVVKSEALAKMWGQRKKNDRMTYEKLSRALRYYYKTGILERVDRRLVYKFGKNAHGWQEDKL
To be noted: protein: recombinant; tags: N-terminal GST; dsDNA, one strand shown. In a few lines:
as §1

For another experiment, the target named is T12, ETV3 (Homo sapiens, UniProt P41162-2 1-143).
T12 sequence: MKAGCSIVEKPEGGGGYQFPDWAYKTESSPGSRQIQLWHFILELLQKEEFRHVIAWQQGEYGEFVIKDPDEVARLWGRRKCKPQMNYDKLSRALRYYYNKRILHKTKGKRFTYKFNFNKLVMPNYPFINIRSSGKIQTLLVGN
To be noted: protein: recombinant; tags: N-terminal GST; dsDNA, one strand shown. In a few lines: as §1

The next experiment concerns the target ETV6 (Homo sapiens, UniProt P41212 1-452). To be noted: protein: recombinant; tags: N-terminal GST; dsDNA, one strand shown. The procedure, abridged:
as §1

Chain of ETV5 (P41161 whole entry): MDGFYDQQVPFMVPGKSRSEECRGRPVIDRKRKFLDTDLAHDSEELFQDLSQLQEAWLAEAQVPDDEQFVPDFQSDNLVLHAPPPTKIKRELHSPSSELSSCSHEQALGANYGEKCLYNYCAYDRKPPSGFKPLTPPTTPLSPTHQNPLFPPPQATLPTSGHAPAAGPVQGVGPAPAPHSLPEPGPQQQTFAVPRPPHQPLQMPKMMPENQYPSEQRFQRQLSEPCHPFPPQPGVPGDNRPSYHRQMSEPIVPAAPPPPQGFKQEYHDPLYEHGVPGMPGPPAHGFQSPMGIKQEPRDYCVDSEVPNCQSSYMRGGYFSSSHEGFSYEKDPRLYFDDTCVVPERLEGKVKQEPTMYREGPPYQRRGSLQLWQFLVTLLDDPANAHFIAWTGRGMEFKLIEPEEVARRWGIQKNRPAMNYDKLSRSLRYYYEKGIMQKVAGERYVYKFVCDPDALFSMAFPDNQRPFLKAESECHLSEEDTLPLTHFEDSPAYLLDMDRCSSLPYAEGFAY
Chain of ETV6 (P41212 whole entry): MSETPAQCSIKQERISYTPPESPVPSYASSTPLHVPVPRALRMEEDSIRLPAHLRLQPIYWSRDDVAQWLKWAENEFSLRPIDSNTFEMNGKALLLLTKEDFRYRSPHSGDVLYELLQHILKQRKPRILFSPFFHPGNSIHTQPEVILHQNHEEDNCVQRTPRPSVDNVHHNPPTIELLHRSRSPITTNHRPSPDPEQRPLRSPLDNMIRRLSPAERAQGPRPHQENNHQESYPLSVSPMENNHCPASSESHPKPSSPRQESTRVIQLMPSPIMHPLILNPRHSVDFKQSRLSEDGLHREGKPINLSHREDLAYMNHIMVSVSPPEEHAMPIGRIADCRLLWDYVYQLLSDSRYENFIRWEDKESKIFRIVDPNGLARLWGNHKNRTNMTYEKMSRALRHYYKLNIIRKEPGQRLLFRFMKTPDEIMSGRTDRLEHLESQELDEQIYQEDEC
Chain of HSF1 (Q00613 whole entry): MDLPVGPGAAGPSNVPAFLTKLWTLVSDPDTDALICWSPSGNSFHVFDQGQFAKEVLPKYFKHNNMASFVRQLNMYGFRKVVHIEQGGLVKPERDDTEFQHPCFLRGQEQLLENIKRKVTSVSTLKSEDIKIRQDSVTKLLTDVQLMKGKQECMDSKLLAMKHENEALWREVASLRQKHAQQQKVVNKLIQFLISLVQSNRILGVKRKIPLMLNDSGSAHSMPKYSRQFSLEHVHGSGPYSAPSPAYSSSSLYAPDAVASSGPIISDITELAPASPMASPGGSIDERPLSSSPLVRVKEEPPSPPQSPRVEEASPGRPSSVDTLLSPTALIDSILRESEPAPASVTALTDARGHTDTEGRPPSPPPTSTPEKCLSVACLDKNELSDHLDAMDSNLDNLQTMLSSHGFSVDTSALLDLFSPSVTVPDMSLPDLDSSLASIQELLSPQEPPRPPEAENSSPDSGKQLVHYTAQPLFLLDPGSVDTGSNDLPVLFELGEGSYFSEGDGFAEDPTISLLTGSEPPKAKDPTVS

AGATCC: the binding signal was 1.14 fold enrichment (6-mer frequency, TF over GST control) in the experiment with FEV; 1.14 fold enrichment (6-mer frequency, TF over GST control) with ETV5; 1.11 fold enrichment (6-mer frequency, TF over GST control) with HSF1; 1.16 fold enrichment (6-mer frequency, TF over GST control) with SPIC; 1.14 fold enrichment (6-mer frequency, TF over GST control) with ELF4; 1.17 fold enrichment (6-mer frequency, TF over GST control) with ELK4. Also, the binding signal in the experiment with ETV2 is 1.06 fold enrichment (6-mer frequency, TF over GST control); in the experiment with ELF3, 1.06 fold enrichment (6-mer frequency, TF over GST control); in the experiment with CRX, 1.11 fold enrichment (6-mer frequency, TF over GST control); with ETV1, 1.14 fold enrichment (6-mer frequency, TF over GST control); with ERF it was 1.08 fold enrichment (6-mer frequency, TF over GST control); with ETV3L, 1.13 fold enrichment (6-mer frequency, TF over GST control). The binding signal with ETS2 was 1.2 fold enrichment (6-mer frequency, TF over GST control); with SPDEF, 2.08 fold enrichment (6-mer frequency, TF over GST control); in the experiment with ETV7, 1.03 fold enrichment (6-mer frequency, TF over GST control); with ELF5 it was 1.22 fold enrichment (6-mer frequency, TF over GST control); with ETV3, 1.21 fold enrichment (6-mer frequency, TF over GST control); in the experiment with ETV6, 1.1 fold enrichment (6-mer frequency, TF over GST control).
